From PubChem BioAssay
Unmarked numbers belong to inactive results. How the calls were made is not given here.

Assay: inhibitors of hydroxyurea-induced Chk1 phosphorylation, primary screen, imaging, HeLa, phospho-Chk1 nuclear intensity (AID 1187); further: test concentration not given here
Conditions: hydroxyurea-induced phospho-Chk1 immunofluorescence imaging, higher = more signal

Row | Structure (SMILES) | z-score
1 | C=CCNC(=O)[C@@H]1[C@H]2C(=O)O[C@H](c3ccccc3)[C@H](c3ccccc3)N2[C@H](c2ccccc2OCCO)[C@@]12C(=O)N(C(=O)OCCOC)c1ccc(C#CC3=CCCCC3)cc12 | -0.103
2 | CC(C)(C)OC(=O)CC[C@]1(C(=O)O)N=C(c2ccc(OCCCO)cc2)O[C@H]1c1ccccc1 | -0.243
3 | CN(C)CCCN1C(=O)[C@@]2(c3ccc([N+](=O)[O-])cc3)CC(=O)N(CC34CC5CC(CC(C5)C3)C4)[C@@H]2c2ccc(CO)cc21 | -0.112
4 | C=C(C(=O)CC[C@H](OC(=O)c1cccnc1)c1cccc(OCCO)c1)C(C)C | -0.453
5 | O=C1OCC=C[C@H]2OC34C=CCN(Cn5nnc6ccccc65)C(=O)[C@H]3N(CCCCCCO)C(=O)[C@@H]4[C@@H]12 (stereo not given in full) | 0.521
6 | COCCOC(=O)N1C(=O)[C@@]2(c3cc(C#CCNC(N)=O)ccc31)[C@H](C(=O)N1CCCCCCC1)[C@H]1C(=O)O[C@H](c3ccccc3)[C@H](c3ccccc3)N1[C@@H]2c1ccc(O)cc1 | 0.132
7 | COc1ccc(CCNC(=O)[C@@]2(Sc3ccc(C)cc3)CC(=O)N(Cc3cc(C(F)(F)F)cc(C(F)(F)F)c3)[C@@H]2c2ccc(CO)cc2I)cc1 | 0.688
8 | COc1cc2c(cc1O)C(C)N(Cc1cc3c(cc1Br)OCO3)CC2 (stereo not given) | -1.06
9 | CC(C)(C)OC(=O)CC[C@@]1(C(=O)O)N=C(c2ccc(OCCCO)cc2)O[C@@H]1c1ccccc1CN=[N+]=[N-] | -0.0647
10 | CC(C)C(=C=CC[C@H](O)c1ccc(OCCO)cc1)C[C@H](O)c1cc(Cl)cc(Cl)c1O | 0.18
11 | CC(C)NC(=O)[C@@]1(C)c2ccccc2C(=O)N(C(C)C)[C@H]1c1ccc(CO)cc1 | 0.246
12 | CCOC(=O)[C@H]1C/C=C/C[C@H](C(=O)OCC)C(=O)O[C@H]2[C@@H](OC)O[C@H](CO)[C@@H](OC(=O)CCc3ccccc3)[C@@H]2OC1=O | -0.23
13 | COCCOC(=O)N1C(=O)[C@@]2(c3cc(C#Cc4ccc(OC)cc4)ccc31)[C@H](C(=O)NC[C@H](O)c1ccccc1)[C@H]1C(=O)O[C@H](c3ccccc3)[C@H](c3ccccc3)N1[C@@H]2c1ccc(O)cc1 | 0.126
14 | COc1ccc([Si](C)(C)[C@@H]2[C@@H](CC(=O)N3CCC[C@H]3CO)O[C@]3(C(=O)N(Cc4ccc(N5C(=O)c6cccc7cccc5c67)cc4)c4ccccc43)[C@H]2C)cc1 | 0.451
15 | O=C1O[C@@H](c2ccccc2)[C@@H](c2ccccc2)N2[C@@H](c3ccccc3OCCO)[C@]3(C(=O)Nc4ccccc43)[C@@H](C(=O)NC[C@H](O)c3ccccc3)[C@H]12 | -0.169
16 | COC(=O)[C@@]1(Cc2ccc(OC)cc2)[C@H]2c3cc(C(=O)N(C)C)n(CCc4c[nH]c5ccc(O)cc45)c3C[C@H]2CN1C(=O)c1ccccc1 | -0.541
17 | C[N+](C)(C)CCCC[C@@H]1NC(=O)[C@@H]2C[C@H](C(=O)O)[C@H](c3ccc(O)cc3)N2C1=O | 0.274
18 | COc1ccc([Si](C)(C)[C@@H]2[C@@H](CCn3cc([C@H](O)c4ccccc4)nn3)O[C@]3(C(=O)N(Cc4ccc(N5CCOC5=O)cc4)c4ccccc43)[C@H]2C)cc1 | 0.221

Row | Structure (SMILES) | z-score
19 | CC(=O)n1cc(C(O)C2C=CC3C(=O)N(Cc4ccccc4)C(=O)C3N2n2cnnc2)c2ccccc21 (stereo not given) | 0.239
20 | C=CC[C@]12N=C(c3ccc(OCCCO)cc3)O[C@H]1c1ccccc1N(C)C2=O | -0.394
21 | CC1CC/C=C\[C@H]2OC34C=CCN(c5ccc6ccccc6c5)C(=O)[C@H]3N(C(CO)C(C)C)C(=O)[C@@H]4C2C(=O)O1 (stereo not given in full) | 0.604
22 | C=CCOC(=O)[C@H]1[C@@H]2C(=O)O[C@@H](c3ccccc3)[C@@H](c3ccccc3)N2[C@@H](c2ccc(OCCOC(=O)[C@H]3C[C@H]4C(=O)N[C@@H](Cc5ccccc5)C(=O)N4[C@H]3c3cccc(OCCO)c3)cc2)[C@]12C(=O)Nc1ccc(I)cc12 | -0.0401
23 | CN(C)CCCCNC(=O)[C@H]1C[C@H]2C(=O)N[C@@H](CCCCN(C)C)C(=O)N2[C@H]1c1cccc(OCCO)c1 | 0.217
24 | CCCC[C@@H]1C[C@H]1[C@@H](NC(=O)c1cccnc1)c1ccc(-c2ccccc2)cc1 | 0.452
25 | CC(C)CNC(=O)[C@@]1(c2ccc([N+](=O)[O-])cc2)CC(=O)N(C2CCCCC2)[C@@H]1c1ccc(CO)cc1I | -0.208
26 | CCCCC(=C=CC[C@@H](O)c1ccc(OCCO)cc1)C[C@@H](O)COCc1ccccc1 | 0.737
27 | CC[C@H]1C2=C3C(CC[C@H]4C(OCc5ccc(F)cc5C(F)(F)F)OC[C@](C)([C@@H]34)N(C(=O)OC(C)(C)C)C2)C2COC(=O)OCC21 (stereo not given in full) | 0.722
28 | CCCCN1CC=CC23O[C@@H]4/C=C\CCC(C)OC(=O)C4[C@H]2C(=O)N(CCCCCCO)[C@@H]3C1=O (stereo not given in full) | 0.339
29 | C=C(COC)/C(=C/C[C@@H](OC(=O)c1ccncc1)c1cccc(OCCO)c1)c1cnc2ccccc2c1 | 0.376
30 | C=C(CCCC)/C(=C/C[C@@H](OC(=O)c1ccncc1)c1cccc(OCCO)c1)c1cnc2ccccc2c1 | -0.342
31 | CO[C@H]1O[C@H](CO)[C@@H](OC(=O)Nc2ccccc2-c2ccccc2)[C@H](OC(=O)Nc2ccc3c(c2)OCO3)[C@@H]1OC(=O)Nc1ccc2c(c1)OCO2 | 0.24
32 | C#CCNC(=O)[C@H](Cc1ccccc1)NC(=O)[C@@H](N=[N+]=[N-])C(C)C | 0.815
33 | COCC(=C=CC[C@H](O)c1cccc(OCCO)c1)C[C@H](O)c1ccccn1 | 0.745
34 | COc1ccc([Si](C)(C)[C@H]2[C@H](CCn3cc(CCO)nn3)O[C@@]3(C(=O)N(Cc4ccc(N5C(=O)c6cccc7cccc5c67)cc4)c4ccccc43)[C@@H]2C)cc1 | -0.923
35 | COCCOC(=O)N1C(=O)[C@@]2(c3cc(C#CC4=CCCCC4)ccc31)[C@H](c1ccc(O)cc1)N1[C@H](c3ccccc3)[C@H](c3ccccc3)OC(=O)[C@H]1[C@@H]2C(=O)Nc1nc2ccccc2s1 | 0.125
